This note sets out measurements from PubChem BioAssay (NCI).

Among the test systems are SR leukemia; RPMI-8226 leukemia; OVCAR-8 ovarian; OVCAR-5 ovarian; OVCAR-4 ovarian; SK-OV-3 ovarian; IGROV1 ovarian; OVCAR-3 ovarian; HS 578T breast; NCI/ADR-RES ovarian.
What all share (experiment): NCI-60 one-dose screen, 48 h (100 = growth as untreated, 0 = no growth, -100 = all killed)
Holding throughout (conditions): 10 µM unless noted

Molecules are shown by their SMILES. This is part of a sample that, as a whole, favours compounds with a hit. Of some 83,000 tested, about 20% had one in any assay.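 Single-concentration screen, 48 h exposure, 96-well plates. Endpoint: percent growth. Below 10 = active.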 Values without a mark were called inactive. The source made the active and inactive calls.

On to `Cc1ccc(-c2nc([P+](c3ccccc3)(c3ccccc3)c3ccccc3)c(N3CCOCC3)o2)cc1`, for which the growth was 5.72% (active) in the experiment on SR leukemia; -24.2% (active) in the experiment on RPMI-8226 leukemia; 3.78% (active) in the experiment with OVCAR-8 ovarian; 18.9% in the experiment on OVCAR-5 ovarian; 12.3% with OVCAR-4 ovarian; -43.9% (active) with SK-OV-3 ovarian. The growth in the experiment with IGROV1 ovarian is 1.46% (active); with OVCAR-3 ovarian, -0.275% (active); in the experiment with HS 578T breast, 16.8%; in the experiment with NCI/ADR-RES ovarian it was 86%.

Turning to `CCCNc1nc(N(C)O)nc(N(C)O)n1`, the growth in the experiment on SR leukemia is 32.1%; in the experiment with RPMI-8226 leukemia, 38.1%; in the experiment with OVCAR-8 ovarian, 26.5%; in the experiment with OVCAR-5 ovarian, 64%; in the experiment on OVCAR-4 ovarian, 19.2%; in the experiment with SK-OV-3 ovarian, 45.2%. The growth is 36.9% in the experiment with IGROV1 ovarian, -10.6% (active) in the experiment with OVCAR-3 ovarian, 71% with HS 578T breast and 16.9% in the experiment with NCI/ADR-RES ovarian.

For `Cn1nc(-c2ccccc2)c2c(-c3ccccc3)onc2c1=O`, the growth with SR leukemia was 26.4%; in the experiment on RPMI-8226 leukemia, 24.9%; in the experiment with OVCAR-8 ovarian, 51.9%; in the experiment with OVCAR-5 ovarian it was 66.5%; in the experiment on OVCAR-4 ovarian it was 72.1%; with SK-OV-3 ovarian, 13.3%. In addition, the growth is 51.3% with IGROV1 ovarian, 12.2% with OVCAR-3 ovarian, 15.8% with HS 578T breast and 45.8% with NCI/ADR-RES ovarian.

For `CCOc1ccc(NC(=O)c2ccoc2COc2ccccc2)cc1`, the growth is 113% in the experiment with SR leukemia; 91.8% in the experiment on RPMI-8226 leukemia; 104% in the experiment on OVCAR-8 ovarian; 103% in the experiment on OVCAR-5 ovarian; 101% with OVCAR-4 ovarian; 106% with SK-OV-3 ovarian. The growth with IGROV1 ovarian was 93.5%; with OVCAR-3 ovarian it was 109%; in the experiment on HS 578T breast, 105%; with NCI/ADR-RES ovarian it was 102%.

As for `Cc1cc(Cl)c2c(N(C)C)cccc2n1`, the growth in the experiment on SR leukemia was 75%; with RPMI-8226 leukemia it was 104%; in the experiment on OVCAR-8 ovarian, 94.5%; in the experiment on OVCAR-5 ovarian, 119%; in the experiment with OVCAR-4 ovarian, 108%; in the experiment on SK-OV-3 ovarian it was 92.4%. In addition, the growth is 88.2% in the experiment with IGROV1 ovarian, 100% with OVCAR-3 ovarian, 136% in the experiment with HS 578T breast and 106% with NCI/ADR-RES ovarian.

As for `COc1cc(-c2cc3ncccc3c3[nH]c(=O)c4cccnc4c23)cc(OC)c1OC`, the growth in the experiment on SR leukemia was 20%; in the experiment with RPMI-8226 leukemia it was 6.32% (active); in the experiment with OVCAR-8 ovarian, 35.9%; in the experiment with OVCAR-5 ovarian, 45.4%; in the experiment on OVCAR-4 ovarian, 58.1%; in the experiment with SK-OV-3 ovarian, 11.2%. For the same compound, the growth was 50.1% with IGROV1 ovarian, 33.6% in the experiment on OVCAR-3 ovarian, 10.6% in the experiment with HS 578T breast and 22.1% in the experiment on NCI/ADR-RES ovarian.

For `O=C1/C(=C\C(Cl)=C/c2ccc([N+](=O)[O-])cc2)SC(=S)N1CCc1ccc(O)cc1`, the growth in the experiment with SR leukemia was 13.2%; in the experiment on RPMI-8226 leukemia, -3.41% (active); with OVCAR-8 ovarian, 13.3%; in the experiment with OVCAR-5 ovarian, -33.9% (active); in the experiment on OVCAR-4 ovarian it was 26.7%; with SK-OV-3 ovarian, 31.8%. For the same compound, the growth in the experiment with IGROV1 ovarian was -67.9% (active); with OVCAR-3 ovarian it was -53.6% (active); with HS 578T breast, 31.2%; in the experiment on NCI/ADR-RES ovarian it was 9% (active).

Take `O=C1C(=O)N(CCCCn2cc(-c3ccccc3)nn2)c2ccccc21`: the growth in the experiment with SR leukemia was 108%; in the experiment on RPMI-8226 leukemia, 95.6%; in the experiment on OVCAR-8 ovarian, 103%; with OVCAR-5 ovarian, 102%; in the experiment on OVCAR-4 ovarian it was 106%; in the experiment with SK-OV-3 ovarian it was 111%. Also, the growth with IGROV1 ovarian is 101%; with OVCAR-3 ovarian, 111%; with HS 578T breast, 99.1%; with NCI/ADR-RES ovarian, 104%.

On to `O=C(NCN1C(=O)c2cccc3cccc(c23)C1=O)N1CCC(Cc2ccccc2)CC1`, for which the growth was 89.6% in the experiment with SR leukemia; 87.8% with RPMI-8226 leukemia; 102% in the experiment on OVCAR-8 ovarian; 104% in the experiment on OVCAR-5 ovarian; 98.8% with OVCAR-4 ovarian; 91.3% in the experiment with SK-OV-3 ovarian. Further, the growth in the experiment on IGROV1 ovarian is 100%; in the experiment on OVCAR-3 ovarian, 109%; with HS 578T breast, 95.8%; in the experiment with NCI/ADR-RES ovarian it was 102%.

For `c1csc(-c2nc(-c3cc4ccccc4c(N4CCOCC4)n3)cs2)c1`, the growth with SR leukemia was 97.7%; in the experiment on RPMI-8226 leukemia, 106%; in the experiment with OVCAR-8 ovarian, 102%; in the experiment with OVCAR-5 ovarian, 124%; with OVCAR-4 ovarian, 110%; in the experiment on SK-OV-3 ovarian, 99.5%. For the same compound, the growth in the experiment on IGROV1 ovarian is 86.3%; with OVCAR-3 ovarian it was 111%; with HS 578T breast, 99.9%; in the experiment with NCI/ADR-RES ovarian, 94.2%.

For `CCC1C(=O)COC1=O` (stereo not given), the growth in the experiment with SR leukemia was 99.2%; in the experiment with RPMI-8226 leukemia, 83.9%; in the experiment with OVCAR-8 ovarian, 96.6%; in the experiment with OVCAR-5 ovarian, 108%; in the experiment with OVCAR-4 ovarian it was 105%; with SK-OV-3 ovarian it was 71.4%. Moreover, the growth in the experiment on IGROV1 ovarian was 104%; in the experiment on OVCAR-3 ovarian, 109%; with HS 578T breast it was 99.1%; with NCI/ADR-RES ovarian it was 87.9%.
